Source: PubChem
A selection: hits, their analogues and other compounds. The true share with any hit is near 2.4%.
HSP90 inh = HSP90 inhibitors, primary screen, cell lysate, luminescence; Rabbit reticulocyte lysate, luciferase refolding luminescence, 3 h; inhibition, % at 5.6 µM; 290,000 tested, 0.91% active; AID 1789, 2009;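 active means inhibition above the screen-wide mean plus 3 SD, computed separately per campaign, cut at about 16% in these data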;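 further: inhibitors lower the luminescence because luciferase stays unfolded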
STAT1 blocker = STAT1 signaling inhibitors, primary screen, cell-based, HTS, luciferase reporter. NIH 3T3 STAT1-luciferase reporter, IFN-gamma, luminescence. inhibition, % at 5.5 µM. 200,000 tested, 0.35% active. AID 920, 2007;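 active means inhibition above a set limit, the mean inhibition across all tested compounds plus 3 SD, cut at about 34% in these data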
STAT3 inh = IL-6 driven STAT3 reporter inhibitors, primary screen, U3A cells, luciferase, luminescence, MLSCN library; inhibition, % at 5.5 µM; IL-6 STAT3-luciferase reporter; host cell line lacks STAT1; 190,000 tested, 0.89% active;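 active means inhibition above the mean inhibition across all screened compounds plus 3 SD, cut at about 44% in these data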
PPC-1+TRAIL kill = compounds killing PPC-1 cancer cells with TRAIL present, primary screen, TRAIL potentiator project, ATPLite luminescence, uHTS. 220,000 tested, 0.41% active. PPC-1 cells + TRAIL, ATPLite viability luminescence. cell killing (% activity), % at 4 µM or 5 µM;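 active means cell killing above 50% in the first pass at 4 µM, then a duplicate retest at 5 µM averaging 50% or more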
HSF1 inh = HSF1 inhibitors in luciferase reporter cells, primary screen, cell-based, NIH3T3, luminescence. AID 2098, 2009. 300,000 tested, 0.77% active. activity change, negative = inhibition, % at 7.5 µM (by protocol). NIH3T3-HGL HSE-luciferase, MG132-induced, luminescence 8 h; active compounds read low;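 active means more than half of replicate wells show activity change below -50%, luminescence cut by over half; inconclusive means some wells, but at most half, below -50%; inactive means no replicate well below -50%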;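 further: luciferase reports HSF-1 transcriptional activity via heat shock element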
C8 TRAIL sens = viability loss with TRAIL in NB7+C8 cells, primary screen, TRAIL sensitizer project, cell-based, ATPlite luminescence; inhibition (viability loss, TRAIL sensitization), % at 10 µM; 360,000 tested, 1% active; AID 624354, 2012;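 active means compounds causing at least 50% loss of cell viability in the single-dose screen, relative to plate controls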
HSP90 confirm = HSP90 inhibitors, confirmation, cell lysate, luminescence; inhibition, % at 5.9 µM; 2,300 tested, 64% active; shares compounds with HSP90 inh; rabbit reticulocyte lysate, luciferase refolding luminescence, 3 h; in the data active means inhibition above about 18%
FLuc counter = firefly luciferase inhibitors, HSP90 counter-screen, confirmation, artefact control for HSP90 inhibitor project, biochemical, luminescence, triplicate; purified native firefly luciferase; 2,300 tested, 48% active; inhibition, % at 5.9 µM; AID 1847, 2009; shares compounds with HSP90 inh;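 active means inhibition above the mean inhibition of all tested sample wells plus 3 SD, cut at about 10% in these data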
Target sequence (P08659 whole entry, looked up): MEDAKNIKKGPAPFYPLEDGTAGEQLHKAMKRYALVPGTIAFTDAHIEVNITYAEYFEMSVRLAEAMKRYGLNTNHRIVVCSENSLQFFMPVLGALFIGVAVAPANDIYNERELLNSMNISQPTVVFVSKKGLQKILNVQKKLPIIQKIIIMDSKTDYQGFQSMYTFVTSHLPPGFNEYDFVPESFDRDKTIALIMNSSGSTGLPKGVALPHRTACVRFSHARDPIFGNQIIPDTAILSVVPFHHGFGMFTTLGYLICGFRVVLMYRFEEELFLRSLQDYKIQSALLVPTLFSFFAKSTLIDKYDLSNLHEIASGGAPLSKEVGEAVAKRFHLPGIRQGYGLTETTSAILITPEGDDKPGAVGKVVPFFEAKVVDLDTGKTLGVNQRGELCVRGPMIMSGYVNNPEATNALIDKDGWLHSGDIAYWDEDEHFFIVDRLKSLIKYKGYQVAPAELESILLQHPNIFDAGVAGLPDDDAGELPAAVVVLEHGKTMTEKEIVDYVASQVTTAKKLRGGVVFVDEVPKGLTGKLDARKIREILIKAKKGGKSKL
Each line names hits and unclear results; the compound was inactive in the other large screens (follow-up assays come after a bar, where shown).

CCCc1ccc(OCc2ccc(C(=O)N3CCSCC3)o2)cc1	HSP90 inh 51.7 (no result: STAT1 blocker, STAT3 inh, PPC-1+TRAIL kill) | HSP90 confirm 55.4 | FLuc counter inactive
COc1cc(C(=O)OCCN2CCOCC2)ccc1O	none
CN(C)c1ccc(CNCCC(Cc2ccccc2)c2ccco2)cc1 (stereo not given)	HSP90 inh 18.5 (no result: STAT1 blocker, STAT3 inh) | HSP90 confirm inactive | FLuc counter inactive
COc1ccc(Cl)cc1C(=O)Nc1nc2ccccc2[nH]1	HSP90 inh 71, C8 TRAIL sens 81 (no result: STAT1 blocker, STAT3 inh, PPC-1+TRAIL kill) | HSP90 confirm 87 | FLuc counter 77
c1ccc2c(c1)c1c(c3ccccc32)CN2CCCC2C1 (stereo not given)	none (no result: HSP90 inh, STAT1 blocker, STAT3 inh, PPC-1+TRAIL kill, HSF1 inh)
COc1cccc(CN2CCN(Cc3cc4ccccc4o3)CC2CCO)c1 (stereo not given)	none (no result: STAT1 blocker, STAT3 inh, PPC-1+TRAIL kill)
Cc1ccc(S(=O)(=O)/N=C2/C=C(Sc3ncn[nH]3)C(=O)c3ccccc32)c(C)c1	HSP90 inh 84.9 (no result: HSF1 inh, C8 TRAIL sens) | HSP90 confirm 44.3 | FLuc counter 37.9
Cc1nc(NC(=O)/C=C/c2ccccc2)sc1C(=O)Nc1ccccc1Cl	HSP90 inh 27 | HSP90 confirm 54 | FLuc counter inactive
O=C(Nc1nc2c(s1)CCCC2)c1cccnc1	none
Cc1cc(NC(=O)NC(=O)c2ccc(F)cc2F)n[nH]1	HSP90 inh 23 | HSP90 confirm 39 | FLuc counter 26
COc1cccc(C(=O)Nc2ccc(N3CCN(S(C)(=O)=O)CC3)cc2)c1	HSP90 inh 17.5 | HSP90 confirm inactive | FLuc counter inactive
C#CCOCCOCCOCCNc1nc(N2CCN(C(=O)[C@H](Cc3ccc(O)cc3)n3cc([C@@H](N)C(C)CC)nn3)CC2)nc(N2CCN(C(=O)[C@H](CCCCN)n3cc([C@@H](N)CO)nn3)CC2)n1 (stereo not given in full)	HSP90 inh 21 (no result: STAT3 inh) | HSP90 confirm inactive | FLuc counter inactive
CCOc1ccc(Oc2nc(N(CC)CC)nc(N3CCOCC3)n2)nn1	HSP90 inh 17.4 | HSP90 confirm inactive | FLuc counter inactive
COc1ccccc1C1CC(=O)Nc2cc(C)c(C)cc21 (stereo not given)	none (no result: STAT1 blocker, STAT3 inh, PPC-1+TRAIL kill)
COC(=O)CC1=C(C)C(=O)CC2C(C)(C)CCCC12C (stereo not given)	HSP90 inh 18.6 (no result: HSF1 inh) | HSP90 confirm inactive | FLuc counter inactive
CCC(C(=O)Nc1c(C)cccc1C)n1c(-c2ccc(-c3ccccc3)cc2)nc2ccccc21 (stereo not given)	none (no result: HSP90 inh, STAT1 blocker, STAT3 inh, PPC-1+TRAIL kill, HSF1 inh)
O=C(Nc1cccc(O)c1)c1cc(-c2cccs2)on1	HSP90 inh 30.6 (no result: STAT1 blocker, STAT3 inh, PPC-1+TRAIL kill) | HSP90 confirm 63.7 | FLuc counter 57.0
COc1ccc(Br)c(C(=O)Nc2nc3ccccc3[nH]2)c1	none (no result: STAT1 blocker, STAT3 inh, PPC-1+TRAIL kill)
COc1ccc([C@H]2CC(=O)C[C@@H](CCn3nnc4ccccc43)O2)cc1	none (no result: HSP90 inh, STAT1 blocker, STAT3 inh, PPC-1+TRAIL kill, HSF1 inh)
C[C@H]1CN([C@@H](C)CO)C(=O)c2cc(Br)cnc2O[C@H]1CN(C)Cc1ccccc1C(=O)O	none (no result: HSP90 inh, STAT1 blocker, STAT3 inh, PPC-1+TRAIL kill, HSF1 inh)
CCOc1ccc(OCc2ccc(C(=O)NCc3ccncc3)o2)cc1	HSP90 inh 17.8 | HSP90 confirm 19.4 | FLuc counter inactive
CC1CC(=O)Nc2ccccc2N1C(=O)COc1ccccc1C(N)=O (stereo not given)	none (no result: HSP90 inh, STAT1 blocker, STAT3 inh, PPC-1+TRAIL kill, HSF1 inh)
COc1cc(=O)[nH]c(SC(C)C(=O)Nc2cc(C)on2)n1 (stereo not given)	none (no result: STAT1 blocker, STAT3 inh, PPC-1+TRAIL kill)
